By AC50 is commonly meant the concentration at which the activity in the assay is half-maximal.

Results on six compounds are retold here after PubChem BioAssay (EPA / NIEHS).

Assay [1] can be described thus: LTEA_HepaRG_LDH_cytotoxicity: Cytotoxicity Assessment in the Life Technologies and Expression Analysis (LTEA) Assay (AID 2283563).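 As to AC50: LDH activity released into spent culture medium as a marker of cell death.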 Summed up: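 Human HepaRG hepatic cells are treated with test chemicals for 48 h at up to 100 uM in 0.5% DMSO. Cytotoxicity is scored from medium LDH against the vehicle control.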
Assay [2] is described as follows: ATG_XTT_Cytotoxicity: Cytotoxicity Assessment in the Attagene TRANS-FACTORIAL HepG2 Assay (AID 2283584). In short, it runs like this: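 Transfect HepG2 with GAL4-UAS reporter units, dose compound, incubate 24 h, then measure viable cell number by XTT. Fit concentration response against DMSO baseline.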
A short description of assay [3]: TOX21_p53_BLA_p2_viability: Viability Assessment in the Tox21 HCT-116 p53 Agonism Beta-lactamase Assay, Phase 2 (AID 2283591).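 Also: compound exposure lasted 16 h at 37 °C; actives lower the ATP signal meaning cytotoxicity.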 Summed up: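 Cytotoxicity readout: CellTiter-Glo ATP luminescence, 30 min at room temperature, after the beta-lactamase read. Cells were HCT116 exposed 16 h at 37C to compounds pin-transferred at 217-fold dilution from DMSO stocks.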
Assay [4] deals with Cellular tumor antigen p53 (Homo sapiens) (UniProt P04637). As to the kind of experiment: TOX21_p53_BLA_p2_ratio: Tox21 HCT-116 p53 Agonism Beta-lactamase Assay, Ratio, Phase 2 (AID 2283592). In short, it runs like this: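 Cleaved-to-uncleaved substrate ratio (460 vs 530 nm) measured in HCT116 cells with an inducible beta-lactamase reporter linked to p53 activity. Compounds incubated 16 h at 37C before 2 h room-temperature CCF4-AM loading.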
Sequence of Cellular tumor antigen p53 (Homo sapiens) (P04637 whole entry, looked up): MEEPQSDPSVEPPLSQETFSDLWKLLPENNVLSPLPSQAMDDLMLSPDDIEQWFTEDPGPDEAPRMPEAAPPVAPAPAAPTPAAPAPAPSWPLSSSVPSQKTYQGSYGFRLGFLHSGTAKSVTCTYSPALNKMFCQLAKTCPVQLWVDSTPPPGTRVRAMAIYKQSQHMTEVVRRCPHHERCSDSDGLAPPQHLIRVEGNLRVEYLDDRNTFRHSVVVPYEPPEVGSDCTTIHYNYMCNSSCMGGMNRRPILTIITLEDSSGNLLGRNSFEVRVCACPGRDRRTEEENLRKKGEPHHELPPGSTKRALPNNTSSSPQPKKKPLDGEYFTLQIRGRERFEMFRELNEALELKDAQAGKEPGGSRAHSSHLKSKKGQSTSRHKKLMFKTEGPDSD

Assay [5] in a line: TOX21_p53_BLA_p3_viability: Viability Assessment in the Tox21 HCT-116 p53 Agonism Beta-lactamase Assay, Phase 3 (AID 2283593).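 Also: cells exposed to compound for 16 h before reading.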 In short, it runs like this: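 Cellular ATP was quantified by CellTiter-Glo luminescence, read after 30 min at room temperature. Beforehand, HCT116 cells (4000/well) received compound 5 h post-seeding, 217-fold diluted from DMSO, then incubated 16 h at 37C.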

Assay [6] has as its target Cellular tumor antigen p53 (Homo sapiens) (UniProt P04637). As to the kind of experiment: TOX21_p53_BLA_p3_ratio: Tox21 HCT-116 p53 Agonism Beta-lactamase Assay, Ratio, Phase 3 (AID 2283596). Summed up: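 Cells were seeded at 4000/well, rested 5 h at 37C, then dosed with DMSO compound solutions (217-fold dilution) for 16 h. CCF4-AM substrate was loaded for 2 h at room temperature, and the 460/530 nm emission ratio was fitted for gain of signal versus DMSO.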

Assay [7] is described as follows: TOX21_p53_BLA_p4_viability: Viability Assessment in the Tox21 HCT-116 p53 Agonism Beta-lactamase Assay, Phase 4 (AID 2283597).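 Also: hits lower the luminescence signal meaning cytotoxicity.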 Summed up:
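Viability is taken as cellular ATP: after 16 h compound exposure of HCT116 cells and a 2 h room-temperature CCF4-AM substrate step, CellTiter-Glo reagent is added and luminescence is measured 30 min later.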

Assay [8] has as its target Cellular tumor antigen p53 (Homo sapiens) (UniProt P04637). Nature of the assay: TOX21_p53_BLA_p5_ratio: Tox21 HCT-116 p53 Agonism Beta-lactamase Assay, Ratio, Phase 5 (AID 2283599). Summed up: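 Beta-lactamase reporter ratio (blue 460 nm over green 530 nm, 405 nm excitation) after 2 h CCF4-AM loading, in HCT-116 cells exposed 16 h at 37 C to compounds pinned at 217-fold dilution. Increases relative to DMSO baseline scored.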

Assay [9] is described as follows: TOX21_p53_BLA_p5_viability: Viability Assessment in the Tox21 HCT-116 p53 Agonism Beta-lactamase Assay, Phase 5 (AID 2283600). Summed up: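 Viability is taken from cellular ATP content, measured by luciferase luminescence in the same wells after the beta-lactamase ratio read. Cells are seeded at 4000 per well and exposed to DMSO-dissolved compounds, diluted 217-fold, for 16 h.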

In assay [10] the target is Cellular tumor antigen p53 (Homo sapiens) (UniProt P04637). As to the kind of experiment: TOX21_p53_BLA_p4_ratio: Tox21 HCT-116 p53 Agonism Beta-lactamase Assay, Ratio, Phase 4 (AID 2283601). In short, it runs like this:
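Signal is the blue/green (460nm/530nm) ratio of cleaved versus uncleaved CCF4-AM substrate, read after 2 h substrate loading. Cells were HCT116 carrying the p53-responsive beta-lactamase reporter, dosed 16 h at 37C, 5% CO2; CellTiter-Glo measured in parallel.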

A short description of assay [11]: Tanguay_ZF_120hpf_MORT_legacy: (Legacy) Oregon State University Tanguay Lab 120 Hour Post-fertilization zebrafish Assay for Mortality (AID 2283633).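 As to AC50: fitted as increase in binary mortality versus DMSO negative control.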 Summed up:
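Mortality endpoint from a multiplexed whole-embryo zebrafish screen. Dechorionated wild-type embryos received compound at 6 hpf and remained under static exposure at 28C until 120 hpf, with death noted as a present/absent call.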

Assay [12] in a line: Tanguay_ZF_120hpf_YSE_legacy: (Legacy) Oregon State University Tanguay Lab 120 Hour Post-fertilization zebrafish Assay for Yolk Sac Edema (AID 2283634). Summed up: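 Readout: presence or absence of yolk sac edema at 120 hpf, fitted upward against DMSO controls. Exposure ran statically from 6 hpf in dechorionated embryos kept at 28C.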
Assay [13] can be described thus: Tanguay_ZF_120hpf_AXIS_legacy: (Legacy) Oregon State University Tanguay Lab 120 Hour Post-fertilization zebrafish Assay for Body Axis Malformation (AID 2283635).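 As to AC50: potency for an increased fraction of larvae scored with body axis malformation.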 In short, it runs like this:
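Static 6–120 hpf chemical exposure of dechorionated wild-type 5D zebrafish, one per well at 28C; morphology endpoint scored binary at 120 hpf relative to DMSO control.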

Assay [14] in a line: Tanguay_ZF_120hpf_EYE_legacy: (Legacy) Oregon State University Tanguay Lab 120 Hour Post-fertilization zebrafish Assay for Eye Malformation (AID 2283636).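 Also: binary presence or absence of eye malformation scored by brightfield in 120 hpf larvae.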 Summed up:
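Binary brightfield scoring of eye defects at 120 hpf after static exposure from 6 hpf of single pronase-dechorionated wild-type embryos (28C, 0.64% DMSO). Non-mortality endpoints omitted where embryos died; fit vs DMSO.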

The nature of assay [15]: Tanguay_ZF_120hpf_SNOU_legacy: (Legacy) Oregon State University Tanguay Lab 120 Hour Post-fertilization zebrafish Assay for Snout Malformation (AID 2283637). Summed up: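 Binary snout-malformation call at 120 hpf in wild-type 5D embryos, chorion removed by pronase, under static exposure from 6 hpf at 28C (0.64% DMSO). Embryos dying by 24 or 120 hpf excluded.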
Assay [16] is described as follows: Tanguay_ZF_120hpf_JAW_legacy: (Legacy) Oregon State University Tanguay Lab 120 Hour Post-fertilization zebrafish Assay for Jaw Malformation (AID 2283638).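 As to AC50: active means more embryos with jaw malformation than DMSO controls.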 In short, it runs like this: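 Static waterborne exposure of dechorionated wild-type (Tropical 5D) zebrafish from 6 to 120 hpf at 28C, 0.64% DMSO vehicle; 5uM trimethyltin chloride served as positive control. Jaw morphology recorded as binary at 120 hpf.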

Assay [17] can be described thus: Tanguay_ZF_120hpf_OTIC_legacy: (Legacy) Oregon State University Tanguay Lab 120 Hour Post-fertilization zebrafish Assay for Otic Vesicle Malformation (AID 2283639). Summed up: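 Statically exposed wild-type 5D zebrafish embryos, kept sealed and dark at 28C through 120 hours post fertilization, were examined by brightfield microscopy for otic vesicle defects. Responses were recorded as present or absent and analysed relative to DMSO.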

The nature of assay [18]: Tanguay_ZF_120hpf_PE_legacy: (Legacy) Oregon State University Tanguay Lab 120 Hour Post-fertilization zebrafish Assay for Pericardial Edema (AID 2283640). In short, it runs like this:
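Read-out is the presence or absence of pericardial edema at 120 hpf under brightfield, with gain of signal fitted against DMSO controls. Larvae (5D wild-type) were statically exposed at 28C with 0.64% final DMSO.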

The nature of assay [19]: Tanguay_ZF_120hpf_BRAI_legacy: (Legacy) Oregon State University Tanguay Lab 120 Hour Post-fertilization zebrafish Assay for Brain Malformation (AID 2283641). Summed up:
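Brain malformation in Tropical 5D zebrafish was recorded as a binary endpoint after static compound exposure from early development to 120 hpf at 28C. Activity was analysed against DMSO as negative control.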

The nature of assay [20]: Tanguay_ZF_120hpf_SOMI_legacy: (Legacy) Oregon State University Tanguay Lab 120 Hour Post-fertilization zebrafish Assay for Somite Malformation (AID 2283647). Summed up:
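5D WT zebrafish; chorion removed 4 hpf; 1 embryo/well from 6 hpf; static exposure to 120 hpf, 28C, 0.64% DMSO final. Endpoint: somite malformation, binary, brightfield. Mortality excluded.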

Where “and” joins values, the source holds several entries; their conditions need not be identical. Identical values can stand only once. Records with an inconclusive call do not appear. Where a structure was tested more than once in an assay, its records may differ in their call. Calls of active or inactive are those of the source. The calls were made as follows: active = hit-call score of the fitted dose curve at least 0.9, where 1 is the maximum; inconclusive = response in the unintended direction; inactive = score below 0.9.

Regarding `O=C(O)Cc1cc(I)c(Oc2cc(I)c(O)c(I)c2)c(I)c1`, the AC50 in assay [1] is 61.9 µM (active); in assay [3] it was 24.1 µM (active); in [5], 46.1 µM (active); in assay [6] it was 28.2 µM (active); in assay [7], 30.9 µM (active); in assay [8], 30.6 µM (active). Besides, the AC50 in assay [9] was 49.3 µM (active); in [10], 33.1 µM (active); in [11], 8.91 µM (active); in assay [13] it was 0.0204 µM (active); in assay [14], 0.0114 µM (active); in assay [15], 0.00601 µM (active). Also, the half-maximal activity concentration (AC50) in assay [16] is 0.00848 µM (active); in [19], 0.00612 µM (active). The compound was called inactive in assay [2], in assay [4], in [12], in assay [17], in assay [18] and in [20].

For the compound `CCCCCCC(=O)O`, the call in assay [1], in assay [2], in [4], in [5], in assay [6] and in assay [7] was inactive. For the same compound, the compound was called inactive in assay [9], in assay [10], in [11], in assay [12], in [13] and in assay [15]. Besides, the outcome in assay [16], in [17], in [18], in [19] and in [20] was inactive.

Take `CC(C)(C)c1ccc(O)c(C(C)(C)C)c1`: the compound was classed as inactive in assay [1], in assay [2], in assay [3], in assay [4], in assay [7] and in assay [9]. For the same compound, the outcome in assay [10], in assay [11], in assay [12], in assay [13], in assay [14] and in assay [15] was inactive. The outcome in assay [16], in assay [17], in assay [18], in [19] and in assay [20] was inactive. Further, the concentration at half-maximal activity (AC50) in [3] was 42.4 µM (active); in [5] it was 63.6 µM (active) and 86.7 µM (active); in [6] it was 77.4 µM (active) and 79.4 µM (active); in [7] it was 42.7 µM (active); in assay [8] it was 57.1 µM (active) and 60.2 µM (active); in assay [9], 42.7 µM (active). The AC50 in assay [10] was 72.4 µM (active).

`O=[N+]([O-])c1ccc(O)cc1`: the result in assay [1], in assay [2], in assay [3], in [4], in [5] and in assay [6] was inactive. In addition, the result in [7], in assay [8], in [9], in assay [10], in assay [11] and in assay [12] was inactive. Besides, the result in assay [13], in assay [14], in [15], in assay [16], in [17] and in assay [18] was inactive. The result in assay [19] and in [20] was inactive.

On to `CCCCC(CC)COC(=O)CCCCC(=O)OCc1ccccc1` (stereo unspecified), for which the compound was called inactive in assay [1], in assay [2], in assay [3], in assay [4], in assay [6] and in assay [9]. In addition, the outcome in assay [10], in assay [11], in assay [12], in [13], in assay [14] and in assay [15] was inactive. The result in assay [16], in assay [17], in [18], in assay [19] and in [20] was inactive.

Consider `OCCC(F)(F)C(F)(F)C(F)(F)C(F)(F)C(F)(F)C(F)(F)C(F)(F)C(F)(F)F`, for which the result in [1], in assay [2], in assay [3], in [4], in assay [6] and in assay [8] was inactive. In addition, the compound was classed as inactive in assay [9], in assay [10], in assay [11], in [13], in assay [15] and in assay [19]. The call in assay [20] was inactive.
